Pf Dd2 inh: Plasmodium falciparum Dd2 growth inhibition; AID 1347417; Potency, µM (highest dose often 28.9 µM), for inactives: at the top dose activity, negative = inhibition, actives largely listed as inhibitors; P. falciparum Dd2 growth, SYBR Green, 72 h; 4.3% of 120,000 active; active means well fitted inhibition curve with a large enough effect;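 further: plate controls were DMSO vehicle for no effect and reference drug for full effect; nearly all actives have a fitted effect of over 65% in size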
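Infected erythrocytes (Dd2, 0.3% parasitemia, 2.5% hematocrit final) are added to compound in RPMI-1640/Albumax II medium, grown 72 h at 37C in low oxygen, then lysed with saponin/Triton-X containing SYBR Green and read by fluorescence.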
* marks the source's active call; other numbers are inactive results; i = inactive; [ ] = remark or other dose. The entries come from a sample that favours hits as a whole. Potency means the concentration at half of the fitted maximal effect.

SMILES	Pf Dd2 inh
N#Cc1ccc(C(=O)N2CCCCCNC(=O)[C@@H]3CCCC[C@@H]32)cc1	14.3%
CCOC(=O)C1(Cc2ccccc2C)CCCN(C(=O)c2csc(C)n2)C1 (configuration not stated)	-3.1%
CC1CCN(c2ccc(CNC(=O)c3ccc4c(c3)C(O)CCCCCN4C)cc2)CC1 (configuration not stated)	-3.7%
COc1ccc(C(=O)N2CCC[C@H](n3c(=O)n(CC4CC4)c4cccnc43)C2)cc1F	12.6µM*
CCN(CC)CCSc1nnc2c3cc(F)ccc3n(CC)c2n1	-15.3%
O=C1Cc2c(-c3cccc4ccccc34)n[nH]c2CN1Cc1ccccn1	-4.3%[44.1 µM]
Cc1ccc2nc(Cl)c3cc(C(=O)NCCCN(C)Cc4ccccc4)sc3c2c1	7.94µM*
COc1cccc(CNC(=O)CN2C(=O)NC3(CCCCC3)C2=O)c1	-18.9%
O=C1CO[C@H]2CN(Cc3ccc4c(c3)OCO4)C[C@H]2N1Cc1ccc(F)cc1	10µM*
O=[S+]([O-])(c1ccccc1)N1CC2(COCCN(Cc3ccncc3)C2)C1	22.1%[44.1 µM]
CN(CCc1ccccn1)[C@H]1[C@@H]2OC[C@@H](O2)[C@@H](NCc2ccc3c(c2)OCO3)[C@@H]1O	-9.2%[44.1 µM]
CN(CCc1ccccc1)C(=O)c1cc2c(s1)CCN(C(=O)c1ccc(Cl)cc1)C2	-2.4%
Cc1ccc(C(=O)Nc2cccn3nc(C4CCC4)nc23)cc1C	i
C[S+](=O)([O-])N1CCC(Cn2ccc3c(N4CCOCC4)nc(-c4cccc5[nH]ccc45)cc32)CC1	-13.8%
COC(=O)c1ccccc1NC(=O)N(Cc1ccc(C)cc1)Cc1cccn1-c1nnc(N2CCCC2=O)s1	1.7%
N#Cc1cccc(CN2C[C@@H](CO)[C@H](NC(=O)c3ccccc3)C2)c1	-17.0%
CCCCCC(=O)Nc1nc2c(s1)C[C@@H]1[C@](C)(CO)[C@H](O)CC[C@@]1(C)[C@@H]2CC(=O)NC1CCCC1	11.2µM*
CC(=O)Nc1ccc([C@@H](O)[C@H]2COCC(=O)N2CCCc2ccccc2)cc1	i
c1ccc2sc([C@H]3CCN(CC4CCCCC4)C3)nc2c1	10µM*
O=C1CCN(S(=O)(=O)c2ccccc2)CCCN(C(=O)C2CCOCC2)CCN1	0.4%
COc1cc(C(=O)NC2CCCc3c2[nH]c2c(Cl)cccc32)cc(OC)c1OC (configuration not stated)	1µM*
O=C1NCCCCCN(Cc2ccccn2)[C@H]2CCC[C@@H]12	i
FC(F)(F)Oc1cccc(CN2CCC[C@H]2c2nc(-c3ccc(N4CCOCC4)nc3)no2)c1	-12.0%
COc1ccc(-c2ccccc2)cc1N1C(=O)[C@@H]2C[C@H]1CN2C(=O)C(C)(C)C	-15.6%
COCCCNc1nc2c([S+](=O)([O-])c3ccncc3)nnn2c2ccccc12	-22.4%
SMILES	Pf Dd2 inh
Cc1nc([C@@H]2CN(C(=O)c3noc(C)c3Cn3cccn3)C[C@H]2C(N)=O)n[nH]1	-6.8%
NCCN1C(=O)CO[C@H](c2ccc(NS(=O)(=O)c3ccccc3)cc2)[C@H]1CO	14.6%[44.1 µM]
COC(=O)CN1C(=O)[C@@H]2C[C@@H](O)CN2C2(CN(Cc3ccccc3)C2)C1=O	-2.9%[44.1 µM]
COc1ccccc1CCNC(=O)c1ccc2c(c1)c(C)c(C)n2Cc1ccc(Cl)cc1	i
COCCN1C(=O)c2cccn2CC1CNC(=O)c1ccc(C)nc1 (configuration not stated)	-15.4%
CCC(=O)Nc1ccc(C2(C(=O)NC3CC3)CCCCC2)cc1	-19.1%
CCOCCCNC(=O)N1CCn2nnc(CCC(=O)N3CCOCC3)c2C1	-9.6%
CN(Cc1cccnc1)C(=O)CCC[C@@H]1[C@H]2CCCN3CCC[C@@H](CN1Cc1cccnc1)[C@@H]23	-0.6%
Cc1cccc(-c2nc(Cn3c(=O)cc(-c4ccccc4)c4c(C)nn(C)c43)c(C)o2)c1	-12.5%
COc1ccc(CNC(=O)[C@@H]2Cc3nc[nH]c3CN2Cc2ccc(C(=O)O)cc2)cc1	0.6%[44.1 µM]
CCOC(=O)c1cc(-c2ccccc2)n(CCC(=O)NCCc2cccc(C)c2)c1C	-2.6%
CNC(=O)CN(C)C(=O)c1coc(COc2ccc3ccc(OC)cc3c2)n1	-21.0%
c1cncc(-c2ccnc(NCCCn3nccc3C3CC3)n2)c1	-28.3%
O=C(O)c1ccc(-c2nnc3ccc(NC(=O)C4CCC4)cn23)cc1	-11.1%
O=C(C1CCCCC1)N1CCCC2(CC(c3cccnc3)=NO2)C1 (configuration not stated)	15.0%
Cc1cc(CN2CCC([C@@H]3CNC[C@H]3CO)CC2)n(C)n1	6.6%
O=C(NC1CCCN(c2cc(-c3ccc(F)cc3)[nH]n2)C1)c1ccccc1F (configuration not stated)	i
O=c1c(S(=O)(=O)c2ccccc2)cn(Cc2ccccc2)c2cc(N3CCOCC3)c(F)cc12	8.91µM*
CCOc1ccc(C(=O)c2cn(CC(=O)Nc3cc(OC)ccc3OC)c3cc(OC)c(OC)cc3c2=O)cc1	i
Cc1ccc(S(N)(=O)=O)cc1C(=O)N[C@H]1[C@@H]2CCO[C@@H]2[C@@H]1C1CCCC1	0.1%
COC(=O)[C@H](Cc1ccc(OC)cc1)NC(=O)[C@@H]1CN(C(=O)NC(C)C)CCN1C(=O)c1cccs1	-20.7%
NCc1ccccc1-c1cccc(Cl)c1	8.91µM*
Cc1cc(Br)ccc1NC(=O)c1c(C)oc2ncnc(N3CCCCC3)c12	-0.6%
COCCNC(=O)C[C@@H]1C[C@H]2O[C@H](CNC3Cc4ccccc4C3)[C@@H](O)[C@H]2O1	4.2%[44.1 µM]
Cc1ccc(CNC(=O)CSc2ccc(-c3sc(-c4ccccc4)nc3C)nn2)cc1	-4.4%
SMILES	Pf Dd2 inh
COc1ccc(C(=O)/C=C/c2cn(CC(O)CN3CCc4ccccc43)c3ccccc23)cc1OC (configuration not stated)	8.91µM*
COc1ccc(C[C@H](NC(=O)[C@@]2(O)C[C@@H](O)[C@H](O)[C@@H](NC(=O)CC(C)(C)C)C2)C(N)=O)cc1	8.5%
Cc1ccc(NC(=O)N2C[C@@H](F)C[C@H]2C(=O)N2CCc3ccccc3C2)cc1C	-19.8%
Cc1ccc(C(=O)N2CCCN(Cc3ccncc3)C(c3ccccc3)CC(=O)NCC2)cn1 (configuration not stated)	i
O=C1COCC2(CN(CCCc3ccccc3)C2)CN1Cc1ccccc1	-39.3%[44.1 µM]
CCC1(C(=O)NCc2cccc(C(F)(F)F)c2)CCCCC(=O)N1 (configuration not stated)	1.5%
O=C1CC2(CCN(CC3CC3)CC2)Oc2ccccc21	i
COc1cc(=O)n2c(c1C(=O)Nc1ccccc1C)CCCC2	19.1%
O=C(c1ccco1)N1CCCC(CCc2cccc(F)c2)C1 (configuration not stated)	-10.0%
Cc1ccc2nc(-c3cc(NC(=O)/C=C/c4ccccc4)ccc3Cl)oc2c1	11.2µM*
COCC1CN(C(C)=O)CC12CCN(S(=O)(=O)c1cnc[nH]1)CC2 (configuration not stated)	-8.6%
Cc1cccc(CNC(=O)[C@H]2CCC[C@H]2NC(=O)c2cnc(C)cn2)c1	-5.0%
CCC(=O)N1CCc2cc(CNC(=O)c3ccc(C#N)cc3)ccc21	65.2%
Cc1cccc(CNC(=O)[C@@H]2COCC(=O)N2Cc2ccc(F)cc2)c1	4.9%
Cc1nc(C)c(C(=O)N2CCCC2c2nc(CCOCC3CC3)no2)s1 (configuration not stated)	-29.0%
CCOCCOC1CCN(S(=O)(=O)Cc2ccccc2F)CC1	16.9%
COc1ccc2c(c1)c(CN1C[C@@H](CO)[C@H](c3nc(C)no3)C1)cn2C	10µM*

Screening results (PubChem)
